PubChem BioAssay (NCATS)
Results filed as inconclusive are left out. Activity calls are given as the source filed them. Unless noted, the call rests on the fitted dose curve; in most records, active means well fitted curve in the direction sought with a large enough effect; inconclusive means small, poorly fitted or top-dose-only effect, or another doubt; inactive means no such curve, though single readings can be large; an effect the other way counts as inactive or inconclusive.

Columns and labels:
[1] = molecular target: Rap guanine nucleotide exchange factor 3 (Homo sapiens) (UniProt O95398); assay: Confirmatory qHTS for antagonist of cAMP-regulated guanine nucleotide exchange factor 3 (EPAC1) (AID 1645880); conditions: EPAC1 Rap1B-BODIPY-GDP exchange, fluorescence; activity, negative = inhibition: at 115 µM (top of the series);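 further: plate controls were DMSO only for no effect and full effect of the ATA control for full effect; nearly all actives have a fitted effect of over 55% in size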
How it was run: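 Released BODIPY-GDP fluoresces less than Rap1-bound BODIPY-GDP; the signal is followed at 480/540 nm at 5-min intervals over 30 min, after 5 min at room temperature. Reactions contain 100 nM EPAC1, 250 nM RAP1B-BODIPY-GDP and 50 uM GDP; results are normalized to ATA and DMSO.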

[2] = molecular target: Rap guanine nucleotide exchange factor 3 (Homo sapiens) (UniProt O95398); assay: Confirmatory qHTS for agonist of cAMP-regulated guanine nucleotide exchange factor 3 (EPAC1) (AID 1645881); further: nearly all actives have a fitted effect of over 75% in size; further: potency means the concentration at half of the fitted maximal effect;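 on activation: EPAC1 catalysed release of BODIPY-GDP from Rap1B seen as fluorescence loss; 100% = effect of cAMP agonist control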
[3] = molecular target: Rap guanine nucleotide exchange factor 4 (Homo sapiens) (UniProt Q8WZA2); assay: Confirmatory qHTS for agonist of cAMP-regulated guanine nucleotide exchange factor 4 (EPAC2) (AID 1645884);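 further: nucleotide exchange releases bodipy-GDP from Rap1 and this lowers its fluorescence; nearly all actives have a fitted effect of over 65% in size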; further: potency means the concentration at half of the fitted maximal effect; on activation: on the % scale 0 is the no-effect control and ±100 the full control effect
[4] = molecular target: Rap guanine nucleotide exchange factor 4 (Homo sapiens) (UniProt Q8WZA2); assay: Confirmatory qHTS for antagonist of cAMP-regulated guanine nucleotide exchange factor 4 (EPAC2) (AID 1645885); further: nearly all actives have a fitted effect of over 25% in size; further: potency means the concentration at half of the fitted maximal effect
[5] = molecular target: Rap guanine nucleotide exchange factor 3 (Homo sapiens) (UniProt O95398); assay: Counterscreen qHTS for agonist of cAMP-regulated guanine nucleotide exchange factor 3 (EPAC1) (AID 1645889); further: nearly all actives have a fitted effect of over 40% in size; further: potency means the concentration at half of the fitted maximal effect; on activation: % of control where 0% means no effect
How it was run: (§1)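 Rap1B–BODIPY-GDP (250 nM) with 50 uM GDP; compounds pin-transferred to 9.74 nM–152 uM final (activator) or from 7.32 nM upwards (inhibitor). Fluorescence Ex/Em 480/540 nm read at 5 and 30 min, then after adding cAMP or buffer, at room temperature.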

[6] = molecular target: Tumor susceptibility gene 101 protein (Homo sapiens) (UniProt Q99816); assay: qHTS Assay for Iinhibitors of HIV-1 Budding by Blocking the Interaction of PTAP/TSG101: Hit Validation (AID 651600); further: potency means the concentration at half of the fitted maximal effect; nearly all actives have a fitted effect of over 70% in size
How it was run: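 Measuring PTAP–Tsg101 interaction by FP: protein at 10 uM and fluorescent peptide at 50 nM (final), buffer 10 mM HEPES pH 7.5 with 0.15 M NaCl, 3 mM EDTA, 0.1 mM TCEP, 0.01% Tween 20; 20 min incubation, r.t.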

[7] = molecular target: Lysosomal acid glucosylceramidase (Homo sapiens) (UniProt P04062); assay: Glucocerebrosidase-p2 (AID 348; in the data active means potency below about 10 µM; further: potency means the concentration at half of the fitted maximal effect); conditions: purified GBA, blue fluorogenic substrate, 40 min
How it was run: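 Normal human glucocerebrosidase (0.2 nM) with blue fluorogenic substrate (80 uM final) in citrate/phosphate pH 5.9 with 10mM sodium taurocholate, 0.01% tween-20; 40 min RT, NaOH/glycine stop; fluorescence Ex 365/Em 440; AC50 from a titration from 0.6 nM upwards.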

[8] = AP1 Signaling Pathway (AID 357; active means well fitted curve in either direction with a large enough effect, not every such curve was filed as active;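 further: ME-180 reporter cells stimulated with EGF at its EC50 level; on the % scale 0 is the no-effect control and ±100 the full control effect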); conditions: ME-180 (cervical carcinoma) AP-1-bla reporter, EGF-induced, beta-lactamase ratio, 5 h; at 7.69 µM (top of the series) unless noted
How it was run: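 AP-1-bla ME-180 cells, Opti-MEM + 0.5% dialyzed FBS, plated overnight 37 °C. Cpd titration + EC50 EGF, 5 h 37 °C. CCF4 2.5 h RT; ex 405, em 460/530 ratio → %activity, AC50.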

[9] = NFAT Signaling Pathway (AID 444; active means well fitted curve in either direction with a large enough effect, not every such curve was filed as active;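 further: carbachol stimulus at about its EC50 of 1 µM final; on the % scale 0 is the no-effect control and ±100 the full control effect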); conditions: Jurkat NFAT-bla M1, carbachol, beta-lactamase ratio, 5 h; at 7.69 µM (top of the series) unless noted
How it was run: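 Jurkat cells with NFAT-driven β-lactamase reporter and co-expressed M1 receptor, stimulated with carbachol (final 1 uM, ~EC50), compound titration, 5 h at 37 °C. CCF4 loaded 1 h at RT; 460/530 nm ratio gave %activity and AC50.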

[10] = Stat Signaling Pathway (AID 446; active means well fitted curve in either direction with a large enough effect, not every such curve was filed as active;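 further: ME-180 cervical cancer cells given 40 pM IL-6 alongside compound; SIE-controlled beta-lactamase reporter measured as 460/530 nm FRET emission ratio; on the % scale 0 is the no-effect control and ±100 the full control effect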)
How it was run: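 FRET read-out (405 nm excitation, 460/530 nm emission) of a beta-lactamase reporter under a STAT-inducible element in ME-180 cervical carcinoma cells. Cells with compound receive 40 pM IL-6 for 5 h. Values are normalised to AC90 stimulation and AC90 JAK-inhibitor controls.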

[11] = molecular target: Glucocorticoid receptor (Homo sapiens) (UniProt P04150); assay: GR-GFP Redistribution (AID 450;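 active means compounds whose dose series gives a full or clear partial fitted curve of increased nuclear translocation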; further: potency means the concentration at half of the fitted maximal effect); conditions: U2OS GR-GFP nuclear translocation, laser cytometry, 2 h
[12] = molecular target: Glucocorticoid receptor (Homo sapiens) (UniProt P04150); assay: GR-EFC Redistribution (AID 451; calls by dose curve; further: potency means the concentration at half of the fitted maximal effect); conditions: CHO-K1 GR-EFC translocation, beta-gal luminescence, 2 h
How it was run: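 CHO-K1 cells expressing nuclear EA and GR-ED fragments of b-gal; compounds titrated up to 46 uM final, 2 h at 37 C. GR nuclear translocation read as complemented b-gal luminescence after 1 h RT detection.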

[13] = molecular target: 3',5'-cyclic-AMP phosphodiesterase 4B (Homo sapiens) (UniProt Q07343); assay: qHTS Assay for Inhibitors of PDE-IV (AID 607; active means well fitted activation curve with a large enough effect in the main read-out, with a control signal flat, not every such curve was filed as active; further: % of control where 0% means no effect)
How it was run: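 Cell-based read-out of cAMP via a modified cyclic nucleotide-gated channel and membrane potential dye (535/590 nm) in HEK293 cells expressing PDE4 endogenously. Compounds tested up to 22.9 uM final; 100 uM RO 20-1724 reference.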

[14] = molecular target: Ubiquitin carboxyl-terminal hydrolase 1 (Homo sapiens) (UniProt O94782); assay: Inhibitors of USP1/UAF1: Pilot qHTS (AID 504865);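 further: rhodamine fluorescence freed from ubiquitin-rhodamine substrate followed over time; top concentration of the series differs between compounds; on the % scale 0 is the no-effect control and ±100 the full control effect; nearly all actives have a fitted effect of over 35% in size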
How it was run: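 Enzyme-free wells gave the negative control, while test wells held 1nM USP1/UAF1 preincubated with compound for 15 min at room temperature. Ub-Rho at 150nM final started the reaction, and fluorescence at 480/540 nm was recorded kinetically.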

[15] = molecular target: Rap guanine nucleotide exchange factor 3 (Homo sapiens) (UniProt O95398); assay: Counterscreen qHTS for antagonist of cAMP-regulated guanine nucleotide exchange factor 3 (EPAC1) (AID 1645888); further: % of control where 0% means no effect
How it was run: as §1

Chain of Rap guanine nucleotide exchange factor 4 (Homo sapiens) (Q8WZA2 whole entry, looked up): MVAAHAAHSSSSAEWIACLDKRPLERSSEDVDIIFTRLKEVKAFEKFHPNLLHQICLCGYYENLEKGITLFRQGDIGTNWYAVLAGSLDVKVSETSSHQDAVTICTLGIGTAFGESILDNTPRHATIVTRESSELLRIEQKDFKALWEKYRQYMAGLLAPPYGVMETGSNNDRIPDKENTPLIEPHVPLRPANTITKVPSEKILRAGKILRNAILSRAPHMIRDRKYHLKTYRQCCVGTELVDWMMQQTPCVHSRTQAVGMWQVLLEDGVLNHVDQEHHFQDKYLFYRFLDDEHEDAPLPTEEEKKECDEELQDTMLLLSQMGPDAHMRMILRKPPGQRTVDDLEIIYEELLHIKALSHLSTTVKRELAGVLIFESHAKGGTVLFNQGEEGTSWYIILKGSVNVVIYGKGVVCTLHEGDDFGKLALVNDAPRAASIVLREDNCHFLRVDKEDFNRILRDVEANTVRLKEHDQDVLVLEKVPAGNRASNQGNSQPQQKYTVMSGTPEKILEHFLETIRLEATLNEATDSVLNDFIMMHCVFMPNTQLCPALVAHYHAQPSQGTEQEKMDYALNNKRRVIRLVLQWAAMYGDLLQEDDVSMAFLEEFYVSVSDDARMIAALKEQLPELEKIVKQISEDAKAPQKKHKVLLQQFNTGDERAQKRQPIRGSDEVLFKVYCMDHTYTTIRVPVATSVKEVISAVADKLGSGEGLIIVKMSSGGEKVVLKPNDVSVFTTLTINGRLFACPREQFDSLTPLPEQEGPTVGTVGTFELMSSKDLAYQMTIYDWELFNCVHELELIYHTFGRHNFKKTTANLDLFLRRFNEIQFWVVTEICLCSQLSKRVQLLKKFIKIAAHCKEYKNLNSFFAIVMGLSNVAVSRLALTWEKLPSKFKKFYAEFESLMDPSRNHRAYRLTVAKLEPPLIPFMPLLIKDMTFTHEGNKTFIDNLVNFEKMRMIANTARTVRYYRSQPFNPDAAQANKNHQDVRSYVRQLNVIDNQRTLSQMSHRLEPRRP
Chain of Rap guanine nucleotide exchange factor 3 (Homo sapiens) (O95398 whole entry, looked up): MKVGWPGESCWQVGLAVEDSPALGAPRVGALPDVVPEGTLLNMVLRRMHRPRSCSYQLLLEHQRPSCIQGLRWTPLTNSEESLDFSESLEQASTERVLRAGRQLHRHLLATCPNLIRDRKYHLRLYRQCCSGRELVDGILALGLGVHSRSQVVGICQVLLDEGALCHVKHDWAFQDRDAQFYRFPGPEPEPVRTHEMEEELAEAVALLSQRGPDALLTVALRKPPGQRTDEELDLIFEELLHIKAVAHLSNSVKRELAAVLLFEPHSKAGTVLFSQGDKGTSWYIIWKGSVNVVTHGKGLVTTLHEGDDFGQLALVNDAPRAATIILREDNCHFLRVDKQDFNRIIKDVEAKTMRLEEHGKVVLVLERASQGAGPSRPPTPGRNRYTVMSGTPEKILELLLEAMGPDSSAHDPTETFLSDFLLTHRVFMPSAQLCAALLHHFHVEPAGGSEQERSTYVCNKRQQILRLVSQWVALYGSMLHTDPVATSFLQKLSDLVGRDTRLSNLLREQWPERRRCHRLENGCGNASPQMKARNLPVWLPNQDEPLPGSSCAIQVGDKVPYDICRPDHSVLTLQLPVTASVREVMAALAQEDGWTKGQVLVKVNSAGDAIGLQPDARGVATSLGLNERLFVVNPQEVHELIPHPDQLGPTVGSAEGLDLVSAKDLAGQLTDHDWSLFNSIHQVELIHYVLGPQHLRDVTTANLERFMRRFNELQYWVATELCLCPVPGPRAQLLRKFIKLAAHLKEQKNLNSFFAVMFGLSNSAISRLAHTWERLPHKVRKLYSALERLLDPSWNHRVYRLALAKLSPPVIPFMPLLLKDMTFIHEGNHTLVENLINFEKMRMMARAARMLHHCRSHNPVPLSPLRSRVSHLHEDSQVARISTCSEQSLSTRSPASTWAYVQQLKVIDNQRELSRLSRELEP
Chain of Tumor susceptibility gene 101 protein (Homo sapiens) (Q99816 whole entry, looked up): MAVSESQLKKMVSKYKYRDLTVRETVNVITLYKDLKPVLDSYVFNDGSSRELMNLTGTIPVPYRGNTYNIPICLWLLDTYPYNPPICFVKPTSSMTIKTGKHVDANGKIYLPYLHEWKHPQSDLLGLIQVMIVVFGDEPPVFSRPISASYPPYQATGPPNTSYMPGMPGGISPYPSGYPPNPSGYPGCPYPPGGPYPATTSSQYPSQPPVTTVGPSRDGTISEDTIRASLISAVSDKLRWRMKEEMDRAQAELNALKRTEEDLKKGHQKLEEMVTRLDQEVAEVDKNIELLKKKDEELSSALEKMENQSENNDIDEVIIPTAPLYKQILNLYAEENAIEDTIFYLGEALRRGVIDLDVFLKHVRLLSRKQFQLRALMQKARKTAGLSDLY
Chain of Glucocorticoid receptor (Homo sapiens) (P04150 whole entry, looked up, the tested form may be a part): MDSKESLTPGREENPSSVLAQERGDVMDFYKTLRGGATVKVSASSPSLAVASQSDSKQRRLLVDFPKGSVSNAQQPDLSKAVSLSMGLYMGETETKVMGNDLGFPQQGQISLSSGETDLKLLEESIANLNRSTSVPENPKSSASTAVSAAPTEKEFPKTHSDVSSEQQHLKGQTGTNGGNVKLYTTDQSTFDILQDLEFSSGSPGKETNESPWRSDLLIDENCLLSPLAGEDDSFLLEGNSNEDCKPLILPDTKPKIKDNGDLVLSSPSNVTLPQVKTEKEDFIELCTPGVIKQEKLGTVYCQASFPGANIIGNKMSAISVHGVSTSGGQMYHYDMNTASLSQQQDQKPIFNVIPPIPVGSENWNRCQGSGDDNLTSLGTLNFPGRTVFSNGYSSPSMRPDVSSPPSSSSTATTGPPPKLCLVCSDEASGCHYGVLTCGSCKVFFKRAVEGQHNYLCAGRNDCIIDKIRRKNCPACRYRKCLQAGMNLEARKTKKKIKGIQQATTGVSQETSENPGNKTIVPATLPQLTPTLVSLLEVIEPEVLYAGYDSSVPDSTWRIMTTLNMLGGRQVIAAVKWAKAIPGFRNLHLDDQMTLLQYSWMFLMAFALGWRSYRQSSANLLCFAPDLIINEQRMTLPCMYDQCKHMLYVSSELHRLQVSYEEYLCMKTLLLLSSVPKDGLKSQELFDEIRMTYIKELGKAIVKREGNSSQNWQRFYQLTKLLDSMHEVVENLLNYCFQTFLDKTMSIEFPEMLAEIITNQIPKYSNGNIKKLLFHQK
Chain of Ubiquitin carboxyl-terminal hydrolase 1 (Homo sapiens) (O94782 whole entry, looked up): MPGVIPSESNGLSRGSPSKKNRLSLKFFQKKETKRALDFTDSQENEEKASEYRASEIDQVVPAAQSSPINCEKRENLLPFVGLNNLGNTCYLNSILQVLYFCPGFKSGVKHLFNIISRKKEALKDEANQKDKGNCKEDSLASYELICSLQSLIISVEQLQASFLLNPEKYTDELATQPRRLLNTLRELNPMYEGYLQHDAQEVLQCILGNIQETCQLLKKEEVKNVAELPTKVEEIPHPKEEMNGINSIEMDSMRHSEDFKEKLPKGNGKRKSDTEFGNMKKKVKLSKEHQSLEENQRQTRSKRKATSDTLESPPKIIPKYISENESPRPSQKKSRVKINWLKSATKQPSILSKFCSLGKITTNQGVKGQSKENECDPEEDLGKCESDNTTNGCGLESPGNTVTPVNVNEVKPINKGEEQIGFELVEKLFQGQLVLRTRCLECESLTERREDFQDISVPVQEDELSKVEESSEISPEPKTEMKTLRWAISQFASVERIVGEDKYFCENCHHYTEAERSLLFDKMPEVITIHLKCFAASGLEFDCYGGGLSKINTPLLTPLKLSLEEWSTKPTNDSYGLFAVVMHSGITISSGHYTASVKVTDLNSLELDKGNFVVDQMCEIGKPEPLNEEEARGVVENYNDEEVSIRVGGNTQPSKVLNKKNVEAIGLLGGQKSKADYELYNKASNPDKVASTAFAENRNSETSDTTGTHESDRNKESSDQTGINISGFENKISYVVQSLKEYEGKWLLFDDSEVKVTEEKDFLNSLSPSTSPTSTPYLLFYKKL
Chain of Lysosomal acid glucosylceramidase (Homo sapiens) (P04062 whole entry, looked up): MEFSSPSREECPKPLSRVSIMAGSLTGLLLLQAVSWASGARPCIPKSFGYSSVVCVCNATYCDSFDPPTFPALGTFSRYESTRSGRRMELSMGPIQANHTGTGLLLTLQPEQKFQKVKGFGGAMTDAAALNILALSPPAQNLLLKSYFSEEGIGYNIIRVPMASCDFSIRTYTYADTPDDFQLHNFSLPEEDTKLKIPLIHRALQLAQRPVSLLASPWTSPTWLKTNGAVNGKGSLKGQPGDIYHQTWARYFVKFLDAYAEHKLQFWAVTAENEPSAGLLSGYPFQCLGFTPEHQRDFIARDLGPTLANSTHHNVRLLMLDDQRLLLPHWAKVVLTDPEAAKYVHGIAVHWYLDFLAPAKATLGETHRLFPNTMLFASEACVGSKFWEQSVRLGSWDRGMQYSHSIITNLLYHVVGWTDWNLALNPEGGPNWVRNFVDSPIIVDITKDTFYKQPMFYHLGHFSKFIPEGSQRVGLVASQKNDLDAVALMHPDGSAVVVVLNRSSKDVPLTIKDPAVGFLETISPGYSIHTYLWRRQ

COc1cccc(C(=O)C(CCC#N)c2ccccc2)c1 (configuration not stated)
inactive: Potency [1] | Potency [2] | Potency [3] | Potency [4] | Potency [5]

CCN1C(=O)c2cccc3c(N)ccc(c23)C1=O
inactive: Potency [1]
active: Potency [6] 2.06 µM | Potency [2] 100 µM | Potency [3] 100 µM | Potency [4] 75.7 µM | Potency [5] 35.5 µM

O=C(C1CC1)N1CCN(c2ccc([N+](=O)[O-])cc2-n2cccc2)CC1
inactive: Potency [1] | Potency [2] | activation [3] 4.17% [at 17.1 µM, percent relative to cAMP agonist control] | Potency [4] | activation [5] 6.18% [at 30.8 µM]

C=CCN(CC=C)Cc1cc(=O)oc2cc(OC)c(Cl)cc12
inactive: Potency [1] | Potency [2] | activation [3] 3.78% [at 17.1 µM, percent relative to cAMP agonist control] | Potency [4] | activation [5] 20.9% [at 30.8 µM]

O=c1cnc2cnc(OCc3ccccc3)nc2n1CCc1ccccc1
inactive: Potency [7] > 11.4 µM | activity change, negative = inhibition [8] -5.47% | activity change, negative = inhibition [9] -27.9% | outcome [10] | Potency [11] > 9.22 µM | Potency [12] > 46 µM | Potency [13] | Potency [1] | Potency [2] | Potency [3]
active: Potency [4] 31.2 µM

CC(=O)Nc1ccc(N2C(=O)c3cccc4c(O)ccc(c34)C2=O)cc1
active: Potency [6] 2.31 µM | Potency [2] 79.4 µM | Potency [3] 112 µM | Potency [5] 39.8 µM
inactive: Potency [1] | Potency [4]

CC1(C)C(OC(=O)CCC(=O)O)CC[C@]2(C)C1CC[C@@]1(C)C2C(=O)C=C2[C@@H]3C[C@@](C)(C(=O)O)CC[C@]3(C)CCC21C (some centres not stated)
inactive: Potency [14]

Cc1ccc(Sc2ncccc2C(=O)N(C)Cc2cccs2)c(C)c1
inactive: Potency [1] | Potency [2] | Potency [3] | Potency [15]

COC(=O)C1=CN(c2c(C)cc(C)cc2C)C(N)=C(C#N)C1c1cccc(F)c1 (configuration not stated)
inactive: Potency [1] | Potency [2] | Potency [3] | Potency [15]
